PubChem BioAssay (NCATS)
Values without a mark were called inactive. Inconclusive results are not listed. Where a call stands in place of a potency, no number is given. Activity calls are given as the source filed them. Unless noted, calls come from the whole dose curve; as a rule, active = well fitted curve in the direction sought with a large enough effect; inconclusive = small, poorly fitted or top-dose-only effect, or another doubt; inactive = no such curve, though single readings can be large; an effect the other way counts as inactive or inconclusive. Square brackets hold non-standard residues; d marks the D form. Peptide text beside a SMILES is read from it. ξ: configuration not given here. d(hArg(Et2)) = CCN=C(NCC)NCCCC[C@@H](N)C(=O)O; hArg(Et2) = CCN=C(NCC)NCCCC[C@H](N)C(=O)O; Phe(4-Cl) = N[C@@H](Cc1ccc(Cl)cc1)C(=O)O; ξ2Nal = NC(Cc1ccc2ccccc2c1)C(=O)O; 3Pal = N[C@@H](Cc1cccnc1)C(=O)O; ξP = O=C(O)C1CCCN1

Key:
[1] = AP1 Signaling Pathway (AID 357; active = well fitted curve in either direction with a large enough effect, not every such curve was filed as active;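 note: ME-180 reporter cells stimulated with EGF at its EC50 level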); conditions: ME-180 AP-1-bla reporter, EGF-induced, beta-lactamase ratio, 5 h; at 7.69 µM (top of the series) unless noted
Method in brief: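 Beta-lactamase reporter under AP-1 response element, ME-180 background. Stimulus: EC50 EGF. Compound exposure 5 h, 37 °C. Detection: CCF4, 2.5 h RT, 460/530 nm. Values: AC50 from titration.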

[2] = molecular target: Cytochrome P450 1A2 (Homo sapiens) (UniProt P05177); assay: p450-cyp1a2 (AID 410; calls by dose curve; note: potency is the fitted concentration of half-maximal effect)
Method in brief: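 Luminescent readout of luciferin formed from Luciferin-ME by human CYP1A2; data normalized against complete inhibition by 57 uM furafylline. Enzyme 20nM, substrate 100uM at Km, 100mM KPO4 buffer, 60 min reaction at room temperature.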

[3] = NFAT Signaling Pathway (AID 444; active = well fitted curve in either direction with a large enough effect, not every such curve was filed as active;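 note: carbachol stimulus at about its EC50 of 1 µM final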); conditions: Jurkat NFAT-bla M1, carbachol, beta-lactamase ratio, 5 h; at 7.69 µM (top of the series) unless noted
Method in brief: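 Jurkat cells with NFAT-driven β-lactamase reporter and co-expressed M1 receptor, stimulated with carbachol (final 1 uM, ~EC50), compound titration, 5 h at 37 °C. CCF4 loaded 1 h at RT; 460/530 nm ratio gave %activity and AC50.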

[4] = Stat Signaling Pathway (AID 446; active = well fitted curve in either direction with a large enough effect, not every such curve was filed as active;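 note: ME-180 cervical cancer cells given 40 pM IL-6 alongside compound; SIE-controlled beta-lactamase reporter measured as 460/530 nm FRET emission ratio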)
Method in brief: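 ME-180 cells carrying a SIE-driven beta-lactamase reporter are stimulated with 40 pM IL-6 for 5 h at 37C in the presence of compound. The 460/530 nm FRET substrate ratio is read after 2.5 h at RT. Data are normalised to 300 pM IL-6 and to 125 nM JAK inhibitor controls.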

[5] = molecular target: Glucocorticoid receptor (Homo sapiens) (UniProt P04150); assay: GR-GFP Redistribution (AID 450;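 active = compounds whose dose series gives a full or clear partial fitted curve of increased nuclear translocation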; note: potency is the fitted concentration of half-maximal effect); conditions: U2OS GR-GFP nuclear translocation, laser cytometry, 2 h
[6] = molecular target: Glucocorticoid receptor (Homo sapiens) (UniProt P04150); assay: GR-EFC Redistribution (AID 451; calls by dose curve; note: potency is the fitted concentration of half-maximal effect); conditions: CHO-K1 GR-EFC translocation, beta-gal luminescence, 2 h
Method in brief: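 CHO-K1 cells expressing nuclear EA and GR-ED fragments of b-gal; compounds titrated up to 46 uM final, 2 h at 37 C. GR nuclear translocation read as complemented b-gal luminescence after 1 h RT detection.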

[7] = molecular target: Mitogen-activated protein kinase 10 (Mus musculus) (UniProt Q61831); assay: JNK3 AlphaScreen Assay (AID 530; active = well fitted curve in either direction with a large enough effect, not every such curve was filed as active;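 note: kinase came from lysate of stimulated human HepG2 cells; signal reports phosphorylation of biotinylated GST-cJun 1-79 at Ser73 with 10 µM ATP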)
Method in brief: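 Pre-activated (IL-1β/TNFα) JNK3 in HepG2 lysates phosphorylates biotin-GST-cJun(1-79), 10 uM ATP; anti-phospho-cJun(Ser73) AlphaScreen read at room temperature, pH 7.6 Tris buffer. Compounds pre-incubated 15 min as titrations.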

[8] = molecular target: Cytochrome P450 3A4 (Homo sapiens) (UniProt P08684); assay: qHTS Assay for Activators of Cytochrome P450 3A4 (AID 885); note: nearly all actives have a fitted effect of over 65% in size
Method in brief: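 Human CYP3A4 (20 nM) with Luciferin-PPXE at 25 uM (its KM) in 200 mM KPO4; 10 min compound preincubation, then NADPH regeneration and 60 min reaction at RT. Luciferin read by luminescence; normalized to 57 uM ketoconazole full inhibition.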

[9] = molecular target: Dual specificity protein kinase CLK4 (Homo sapiens) (UniProt Q9HAZ1); assay: qHTS Assay for Inhibitors of CDC-like Kinase 4 (ADP-FP Assay) (AID 1795); note: potency is the fitted concentration of half-maximal effect; nearly all actives have a fitted effect of over 60% in size
Method in brief: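 Kinase activity was measured as ADP production using Transcreener orange tracer (4 nM) and ADP antibody (1 ug/mL) fluorescence polarization, with ADP calculated from a calibration curve. The 1 h reaction contained 6.25 nM Clk4, 1 uM ATP and 100 uM RS peptide at pH 7.5 with Mg2+.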

[10] = molecular target: Glutathione peroxidase 1 (Homo sapiens) (UniProt P07203); assay: Primary qHTS Assay for Inhibitors of Recombinant Selenoprotein Glutathione Peroxidase 1 (GPX1) (AID 1845191); note: nearly all actives have a fitted effect of over 65% in size; note: potency is the fitted concentration of half-maximal effect
Method in brief: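 GR-coupled assay: compounds preincubated 30 min at room temperature with GPX1, then reaction started with CHP; final 10 nM GPX1, 1 mM GSH, 0.5 mM CHP, 0.5 mM NADPH, 100 nM GR, 0.01% BSA, pH 7.5 Tris buffer. NADPH fluorescence (340/450 nm) read at 0 and 15 min.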

[11] = qHTS for differential inhibitors of proliferation of Plasmodium falciparum line 7G8 (AID 1815);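 note: potency is the fitted concentration of half-maximal effect; parasite growth measured after three days of incubation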
[12] = qHTS for differential inhibitors of proliferation of Plasmodium falciparum line GB4 (AID 1816); conditions: Potency: Plasmodium falciparum GB4 proliferation inhibition;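 note: potency is the fitted concentration of half-maximal effect; parasite growth measured after 72 h incubation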
[13] = qHTS for differential inhibitors of proliferation of Plasmodium falciparum line 3D7 (AID 1876); note: potency is the fitted concentration of half-maximal effect
[14] = qHTS for differential inhibitors of proliferation of Plasmodium falciparum line D10 (AID 1877);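 note: potency is the fitted concentration of half-maximal effect; parasites grown with compound for 72 h before DNA staining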
[15] = qHTS for differential inhibitors of proliferation of Plasmodium falciparum line W2 (AID 1883); conditions: Potency: Plasmodium falciparum W2 proliferation inhibition;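 note: potency is the fitted concentration of half-maximal effect; parasites grown with compound for 72 h before lysis and staining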
[16] = qHTS for differential inhibitors of proliferation of Plasmodium falciparum line HB3 (AID 1886); conditions: Potency: Plasmodium falciparum HB3 proliferation inhibition;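 note: potency is the fitted concentration of half-maximal effect; parasites grown with compound for 72 h before SYBR Green readout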
[17] = molecular target: ATP-dependent DNA helicase Q1 (Homo sapiens) (UniProt P46063); assay: qHTS Validation Assay for Inhibitors of RecQ-Like Dna Helicase 1 (RECQ1) (AID 2353)
Method in brief: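 50 nM RECQ1T1 preincubated 15 min with compound in Tris pH 8.0 buffer with MgCl2, DTT, Tween-20 and 2.5 ug/ml poly(dI-dC); started with 200 nM TAMRA/BHQ-2 forked duplex and 2 mM ATP. Unwinding read as fluorescence (525/598 nm), two reads 2 h apart.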

[18] = Quantitative high throughput screen for delayed death inhibitors of the malarial parasite plastid, 96 hour incubation (AID 488745);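 note: luciferase-expressing P. falciparum in erythrocytes at 2% hematocrit and 0.1% parasitemia; nearly all actives have a fitted effect of over 70% in size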
Method in brief: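 Infected erythrocytes were added to compound in Albumax-supplemented RPMI 1640 at 0.1% parasitemia and 2% hematocrit (final), incubated 96 h at 37 C under 5% CO2, then luciferase reagent was added and luminescence measured.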

[19] = Quantitative high throughput screen for delayed death inhibitors of the malarial parasite plastid, 48 hour incubation (AID 488752); note: potency is the fitted concentration of half-maximal effect; nearly all actives have a fitted effect of over 65% in size
Method in brief: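 Readout is firefly luciferase luminescence from a reporter integrated into the parasite genome, with lower signal taken as inhibited growth. Infected red cells (0.1% parasitemia, 2% hematocrit final) are cultured with compound for one 48 h cycle at 37 C.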

[20] = molecular target: M-phase phosphoprotein 8 (Homo sapiens) (UniProt Q99549); assay: qHTS Validation Assay for Inhibitors for MPP8 Chromodomain Interactions with Methylated Histone Tails (AID 488949);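 note: AlphaScreen signal from MPP8 chromodomain bound to biotinylated H3K9me3 peptide; top concentration of the series differs between compounds; nearly all actives have a fitted effect of over 55% in size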
Method in brief: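 AlphaScreen proximity signal from streptavidin donor and Ni-chelate acceptor beads (10 ug/mL each) reported binding of MPP8 to trimethyl-K9 H3(1-18) peptide, both at 50 nM. The complex formed 30 min before a 30 min compound exposure at room temperature, in PBS pH 7.4.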

[21] = molecular target: Transient receptor potential cation channel subfamily V member 1 (Homo sapiens) (UniProt Q8NER1); assay: HTS Assay for Compounds that Act as Enhancers of the Vanilloid Receptor 1 (AID 488979)
Method in brief: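 TRPV1 cells loaded with Fluo-8 calcium dye; compound added and Ca2+ signal (ex 480/em 520 nm) followed 3 min, then capsaicin at EC20 added and read 2 more min to detect enhancement.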

[22] = molecular target: Thyrotropin receptor (Homo sapiens) (UniProt P16473); assay: qHTS Assay for Antagonists of the Thyroid Stimulating Hormone Receptor (AID 488980)
Method in brief: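 Inhibition of cAMP raised by EC80 TSH (4 nM final) was read by HTRF, with lysate cAMP competing against cAMP-d2 for cryptate antibody after 30 min at room temperature. The cells were transfected HEK293 held in phosphodiesterase inhibitor RO 20-1724 at 70 uM.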

[23] = molecular target: Galactokinase (Homo sapiens) (UniProt P51570); assay: qHTS Validation Assay for Inhibitors of Human Galactokinase (GALK) (AID 493189)
Method in brief: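 Inhibition was measured as remaining ATP, detected by luciferase luminescence after a 1 h room-temperature reaction. Final conditions: 5 nM GALK, 100 uM galactose, 35 uM ATP, pH 8.0 HEPES buffer.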

[24] = Validation screen for small molecules that induce DNA re-replication in SW480 colon adenocarcinoma cells (AID 504364)
Method in brief: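 250 cells/well; compound pinned in; 48 hr, 37 C, 5% CO2; Hoechst added, 40 min; nuclear fluorescence imaged, 405 ex / 500-530 em; re-replication scored as increase in high-intensity nuclei.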

Chain of Glutathione peroxidase 1 (Homo sapiens) (P07203 whole entry, looked up): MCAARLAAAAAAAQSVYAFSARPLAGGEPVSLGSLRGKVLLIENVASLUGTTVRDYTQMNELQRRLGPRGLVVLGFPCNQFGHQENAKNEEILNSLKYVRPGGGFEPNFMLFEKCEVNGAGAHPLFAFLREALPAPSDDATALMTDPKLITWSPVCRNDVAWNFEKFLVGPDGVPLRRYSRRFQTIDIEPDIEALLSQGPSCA
Chain of Glucocorticoid receptor (Homo sapiens) (P04150 whole entry, looked up, the tested form may be a part): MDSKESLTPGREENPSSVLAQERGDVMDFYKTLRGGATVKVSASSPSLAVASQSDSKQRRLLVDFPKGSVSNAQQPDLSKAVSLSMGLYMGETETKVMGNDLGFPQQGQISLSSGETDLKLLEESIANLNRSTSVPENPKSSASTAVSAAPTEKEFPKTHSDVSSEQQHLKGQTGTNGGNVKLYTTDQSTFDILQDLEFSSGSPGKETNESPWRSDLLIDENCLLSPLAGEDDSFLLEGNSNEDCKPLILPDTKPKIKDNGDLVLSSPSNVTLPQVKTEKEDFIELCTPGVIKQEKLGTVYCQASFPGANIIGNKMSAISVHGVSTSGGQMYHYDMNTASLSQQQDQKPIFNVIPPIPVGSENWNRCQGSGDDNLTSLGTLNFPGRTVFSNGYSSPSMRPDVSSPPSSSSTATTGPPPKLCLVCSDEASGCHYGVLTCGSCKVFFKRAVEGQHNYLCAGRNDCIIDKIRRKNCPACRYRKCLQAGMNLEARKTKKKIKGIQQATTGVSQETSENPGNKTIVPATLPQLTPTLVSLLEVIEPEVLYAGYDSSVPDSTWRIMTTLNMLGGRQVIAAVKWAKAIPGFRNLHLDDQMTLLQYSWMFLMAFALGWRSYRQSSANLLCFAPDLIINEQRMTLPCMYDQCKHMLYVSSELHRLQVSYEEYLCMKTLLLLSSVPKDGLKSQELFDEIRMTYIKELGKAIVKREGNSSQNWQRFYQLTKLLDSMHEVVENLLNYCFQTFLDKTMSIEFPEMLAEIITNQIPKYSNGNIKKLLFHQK
Chain of Cytochrome P450 3A4 (Homo sapiens) (P08684 whole entry, looked up): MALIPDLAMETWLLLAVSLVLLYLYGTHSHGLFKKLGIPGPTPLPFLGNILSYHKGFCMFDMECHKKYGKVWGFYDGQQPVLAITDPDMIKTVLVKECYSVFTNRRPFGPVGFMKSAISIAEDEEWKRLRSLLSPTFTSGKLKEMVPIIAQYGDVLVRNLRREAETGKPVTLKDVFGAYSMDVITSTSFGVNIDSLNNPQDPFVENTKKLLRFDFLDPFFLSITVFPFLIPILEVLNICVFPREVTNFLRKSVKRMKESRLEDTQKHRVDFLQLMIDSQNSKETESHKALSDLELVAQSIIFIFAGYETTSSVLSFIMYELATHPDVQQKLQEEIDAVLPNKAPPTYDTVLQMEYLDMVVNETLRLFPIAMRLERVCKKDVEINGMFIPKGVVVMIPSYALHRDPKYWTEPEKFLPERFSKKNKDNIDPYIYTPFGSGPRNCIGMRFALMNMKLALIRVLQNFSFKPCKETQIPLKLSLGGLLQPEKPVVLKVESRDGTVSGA
Chain of Cytochrome P450 1A2 (Homo sapiens) (P05177 whole entry, looked up): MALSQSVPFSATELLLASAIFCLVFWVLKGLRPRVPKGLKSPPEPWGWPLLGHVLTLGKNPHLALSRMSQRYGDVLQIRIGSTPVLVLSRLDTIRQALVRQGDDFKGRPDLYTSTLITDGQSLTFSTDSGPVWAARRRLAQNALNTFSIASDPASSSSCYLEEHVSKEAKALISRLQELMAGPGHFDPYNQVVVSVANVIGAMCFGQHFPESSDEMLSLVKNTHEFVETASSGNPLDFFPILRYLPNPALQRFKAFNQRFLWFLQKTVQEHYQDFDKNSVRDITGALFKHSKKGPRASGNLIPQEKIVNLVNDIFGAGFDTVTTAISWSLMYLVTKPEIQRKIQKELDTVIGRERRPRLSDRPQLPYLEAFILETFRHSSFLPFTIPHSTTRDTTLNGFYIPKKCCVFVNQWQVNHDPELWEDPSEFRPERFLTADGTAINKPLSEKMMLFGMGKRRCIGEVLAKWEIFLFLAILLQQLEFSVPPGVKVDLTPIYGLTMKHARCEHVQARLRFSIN
Chain of Dual specificity protein kinase CLK4 (Homo sapiens) (Q9HAZ1 whole entry, looked up): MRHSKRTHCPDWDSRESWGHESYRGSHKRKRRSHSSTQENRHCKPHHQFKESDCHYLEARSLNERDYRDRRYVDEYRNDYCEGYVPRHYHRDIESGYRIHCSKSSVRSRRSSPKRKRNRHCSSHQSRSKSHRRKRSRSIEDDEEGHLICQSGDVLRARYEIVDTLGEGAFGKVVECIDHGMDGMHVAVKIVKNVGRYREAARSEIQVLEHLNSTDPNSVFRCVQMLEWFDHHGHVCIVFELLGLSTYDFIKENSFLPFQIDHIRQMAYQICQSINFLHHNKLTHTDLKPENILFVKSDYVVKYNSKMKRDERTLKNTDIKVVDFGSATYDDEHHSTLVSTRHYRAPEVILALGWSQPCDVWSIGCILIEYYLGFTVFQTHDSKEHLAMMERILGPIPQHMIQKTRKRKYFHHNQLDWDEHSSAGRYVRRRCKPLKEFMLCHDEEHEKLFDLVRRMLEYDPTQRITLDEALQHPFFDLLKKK
Chain of ATP-dependent DNA helicase Q1 (Homo sapiens) (P46063 whole entry, looked up): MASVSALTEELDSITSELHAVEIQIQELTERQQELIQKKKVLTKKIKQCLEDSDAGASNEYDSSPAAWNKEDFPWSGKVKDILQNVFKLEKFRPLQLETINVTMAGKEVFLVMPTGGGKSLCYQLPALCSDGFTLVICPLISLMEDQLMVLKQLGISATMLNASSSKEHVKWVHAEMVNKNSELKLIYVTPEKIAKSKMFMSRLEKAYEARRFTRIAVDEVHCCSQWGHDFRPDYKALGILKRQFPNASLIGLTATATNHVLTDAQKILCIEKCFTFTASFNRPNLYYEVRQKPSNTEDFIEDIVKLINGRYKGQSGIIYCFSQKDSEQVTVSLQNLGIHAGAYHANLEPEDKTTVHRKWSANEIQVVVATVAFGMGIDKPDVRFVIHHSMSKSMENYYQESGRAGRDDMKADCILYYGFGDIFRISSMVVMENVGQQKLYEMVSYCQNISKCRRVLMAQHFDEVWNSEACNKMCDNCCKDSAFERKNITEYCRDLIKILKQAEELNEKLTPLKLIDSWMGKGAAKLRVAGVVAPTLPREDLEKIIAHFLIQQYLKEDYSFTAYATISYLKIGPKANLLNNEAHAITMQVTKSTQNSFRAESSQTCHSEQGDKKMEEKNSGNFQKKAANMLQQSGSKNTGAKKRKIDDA
Chain of M-phase phosphoprotein 8 (Homo sapiens) (Q99549 whole entry, looked up): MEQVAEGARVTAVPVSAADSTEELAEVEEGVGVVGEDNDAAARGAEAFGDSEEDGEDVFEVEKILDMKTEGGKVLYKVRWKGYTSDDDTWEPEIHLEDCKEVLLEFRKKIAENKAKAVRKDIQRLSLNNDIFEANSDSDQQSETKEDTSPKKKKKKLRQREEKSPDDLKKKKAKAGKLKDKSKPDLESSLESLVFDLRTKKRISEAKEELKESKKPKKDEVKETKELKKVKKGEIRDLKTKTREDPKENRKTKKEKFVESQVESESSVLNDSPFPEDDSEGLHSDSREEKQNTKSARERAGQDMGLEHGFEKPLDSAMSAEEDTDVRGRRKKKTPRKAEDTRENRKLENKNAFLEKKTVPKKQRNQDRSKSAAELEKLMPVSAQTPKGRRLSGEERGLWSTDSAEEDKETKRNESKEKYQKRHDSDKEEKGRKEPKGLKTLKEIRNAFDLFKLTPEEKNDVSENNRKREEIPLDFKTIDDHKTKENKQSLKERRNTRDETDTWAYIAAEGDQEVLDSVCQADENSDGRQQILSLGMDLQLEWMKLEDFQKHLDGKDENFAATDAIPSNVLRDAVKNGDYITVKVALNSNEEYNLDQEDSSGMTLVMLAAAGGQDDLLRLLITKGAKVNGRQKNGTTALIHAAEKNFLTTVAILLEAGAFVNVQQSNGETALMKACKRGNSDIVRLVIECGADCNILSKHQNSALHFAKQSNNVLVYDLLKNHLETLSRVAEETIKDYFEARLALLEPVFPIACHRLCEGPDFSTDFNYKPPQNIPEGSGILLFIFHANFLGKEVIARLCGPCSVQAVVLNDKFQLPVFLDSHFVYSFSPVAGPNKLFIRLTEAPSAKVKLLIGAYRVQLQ
Chain of Galactokinase (Homo sapiens) (P51570 whole entry, looked up): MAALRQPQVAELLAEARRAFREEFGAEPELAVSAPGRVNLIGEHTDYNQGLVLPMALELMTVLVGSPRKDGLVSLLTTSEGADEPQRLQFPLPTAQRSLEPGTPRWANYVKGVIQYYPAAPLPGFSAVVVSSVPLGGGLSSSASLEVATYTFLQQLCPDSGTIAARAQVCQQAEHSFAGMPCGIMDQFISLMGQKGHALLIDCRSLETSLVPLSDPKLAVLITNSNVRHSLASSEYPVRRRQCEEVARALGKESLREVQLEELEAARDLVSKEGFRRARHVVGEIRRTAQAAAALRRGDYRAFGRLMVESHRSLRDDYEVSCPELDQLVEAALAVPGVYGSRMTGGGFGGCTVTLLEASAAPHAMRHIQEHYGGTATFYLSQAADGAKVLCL

c1ccc(Nc2nc(-c3ccoc3)nc3ccccc23)cc1
activity change, negative = inhibition [1]: 0.696% | Potency [2]: 200 nM (active) | activity change, negative = inhibition [3]: 2.6% | outcome [4]: inactive | Potency [5]: > 46 µM | Potency [6]: > 46 µM | Potency [7]: inactive | outcome [8]: inactive | Potency [9]: 7.94 µM (active)

CCc1c(C(=O)Nc2cc(S(=O)(=O)N(CC)CC)ccc2O)[nH]c(C)c1C(C)=O
Potency [10]: inactive

Cn1cc(C(=O)Cc2ccccc2)cc1/C=C/C(=O)NO
Potency [10]: inactive

C1CCC[C@H]2CCCN3CC[C@H](CCCCCC[C@@H]4CCCN5CC[C@H](CC1)O[C@H]45)O[C@H]23
activity, negative = inhibition [10]: 1.08% [at 0.127 µM]

CC1CCc2c(sc3nc(-c4cc5ccccc5oc4=O)nc(Cl)c23)C1 (configuration not stated)
Potency [10]: inactive

CC(=O)O[C@]1(C(C)=O)CC[C@H]2C3C=C(Cl)C4=CC(=O)[C@@H]5C[C@H]5[C@]4(C)C3CC[C@@]21C (some centres not stated)
Potency [11]: 12.6 µM (active) | Potency [12]: 10 µM (active) | Potency [13]: 8.91 µM (active) | Potency [14]: 14.1 µM (active) | Potency [15]: 8.91 µM (active) | Potency [16]: 12.6 µM (active) | outcome [17]: inactive | Potency [18]: inactive | Potency [19]: 9.28 µM (active) | Potency [20]: inactive | outcome [21]: inactive | outcome [22]: inactive | outcome [23]: inactive | Potency [24]: inactive

CCNC(=NCCCC[C@H](NC(=O)[C@H](CC(C)C)NC(=O)[C@@H](CCCCN=C(NCC)NCC)NC(=O)[C@@H](Cc1ccc(O)cc1)NC(=O)[C@@H](CO)NC(=O)[C@H](Cc1cccnc1)NC(=O)[C@H](Cc1ccc(Cl)cc1)NC(=O)C(Cc1ccc2ccccc2c1)NC(C)=O)C(=O)N1CCCC1C(=O)N[C@H](C)C(N)=O)NCC (some centres not stated) (Ac-[ξ2Nal][Phe(4-Cl)][3Pal][dS][dY][d(hArg(Et2))]L[hArg(Et2)][ξP][dA]-NH2)
Potency [10]: inactive

NC(=O)C1(N2CCCCC2)CCN(CCCN2c3ccccc3CCc3ccccc32)CC1
Potency [10]: inactive

NCc1ccc(Oc2ccccc2)cc1
Potency [10]: inactive

O=C(CCCCCCSc1ccc2ccccc2c1)NO
Potency [10]: inactive

COc1ccc(-c2nn3c(-c4ccco4)nnc3s2)cc1OC
Potency [10]: inactive

COc1ccc(Cl)cc1NC(=O)Nc1cc(C)nc2ccccc12
Potency [10]: inactive

CC(NC(=O)c1ccccc1N=Cc1c(O)ccc2ccccc12)c1ccccc1 (configuration not stated)
Potency [10]: inactive

C=C1/C(=C\C=C2/CCC[C@@]3(C)C2CC[C@@H]3[C@H](C)/C=C\[C@@H](O)C2CC2)C[C@@H](O)C[C@@H]1O (some centres not stated)
Potency [10]: inactive

CC(C)(C)c1ccc(S(=O)(=O)Nc2ccc(-n3ccnc3)cc2)cc1
Potency [10]: inactive

CCn1cc(-c2cccc(C(F)(F)F)c2)c2sc(C(N)=NC3CCS(=O)(=O)CC3)cc2c1=O
Potency [10]: 20.2 µM (active)
